The text below walks through data of PubChem BioAssay (NCATS).

A short description of assay [1]: NS1 protein of Zika virus - qHTS assay to identify small molecule inhibitors in human HEK 293 cells (AID 1347053). Note: series mostly up to about 46 µM; nearly all actives have a fitted effect of over 55% in size. The gist of the method: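 TR-FRET signal from two anti-ZIKV NS1 antibodies quantified NS1 in HEK 293 cells 24 h after MR766 infection at MOI = 0.5; compounds were added 1 h before virus. Uninfected cells and infected cells defined the NS1 normalization range.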
In general terms: Quantitative high-throughput screening tests each substance at several concentrations.

A short description of assay [2]: qHTS of pediatric cancer cell lines to identify multiple opportunities for drug repurposing: Primary screen for DAOY cells (AID 1347090). Note: series mostly up to about 46 µM; nearly all actives have a fitted effect of over 55% in size. The method in brief: (§1)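 Eight- or eleven-point concentration series, 48 h treatment at 37 degrees C in growth media; readout CellTiter-Glo luminescence. Potency and efficacy were taken from the concentration-response curves.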
Assay [3] is described as follows: qHTS of pediatric cancer cell lines to identify multiple opportunities for drug repurposing: Primary screen for SJ-GBM2 cells (AID 1347091). The gist of the method: as §1
Assay [4] can be described thus: qHTS of pediatric cancer cell lines to identify multiple opportunities for drug repurposing: Primary screen for A673 cells (AID 1347092). Note: nearly all actives have a fitted effect of over 45% in size. The gist of the method:
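Cell viability of A673 measured by CellTiter-Glo ATP luminescence after 48 hours compound exposure. Dilution series spanned 0.78 nM to 46 µM (MIPE, 11-point) or 0.59 nM to 46 µM (NPC, 8-point); bortezomib 2.3 uM positive control.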

The nature of assay [5]: qHTS of pediatric cancer cell lines to identify multiple opportunities for drug repurposing: Primary screen for SK-N-MC cells (AID 1347093). Note: potency is the fitted concentration of half-maximal effect. The gist of the method: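 Metabolically active cells were quantified by ATP-dependent luminescence (CellTiter-Glo, 15 min at room temperature) following 48 h treatment. Cells had been plated at 500-1,000 per well and settled for 5 h beforehand.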

Assay [6] in a line: qHTS of pediatric cancer cell lines to identify multiple opportunities for drug repurposing: Primary screen for BT-37 cells (AID 1347094). Note: series mostly up to about 57 µM. The method in brief: (§2)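 Following a 5-hour attachment period, cells at 500-1,000/well received compounds and were cultured for 48 hours. CellTiter-Glo was added and luminescence read to estimate viable, metabolically active cells.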
A short description of assay [7]: qHTS of pediatric cancer cell lines to identify multiple opportunities for drug repurposing: Primary screen for NB-EBc1 cells (AID 1347095). The method in brief: as §2
Assay [8] can be described thus: qHTS of pediatric cancer cell lines to identify multiple opportunities for drug repurposing: Primary screen for U-2 OS cells (AID 1347096). Note: nearly all actives have a fitted effect of over 50% in size. The method in brief: (§3)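 Cells (500-1,000/well) in growth media were settled 5 h at 37 degrees C, then given compounds for 48 h. Viability was read as CellTiter-Glo luminescence. Primary runs used MIPE at 11 points (0.78 nM-46 µM) and NPC at 8 points (0.59 nM-46 µM); follow-ups used 11 points.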

A short description of assay [9]: qHTS of pediatric cancer cell lines to identify multiple opportunities for drug repurposing: Primary screen for SK-N-SH cells (AID 1347098).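 Note: DMSO served as neutral control and bortezomib at 2.3 µM as positive control; nearly all actives have a fitted effect of over 65% in size.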 The gist of the method:
(§4)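 Cells (500-1,000/well) rested 5 h, then received compounds for 48 h; metabolically active cells were measured by CellTiter-Glo luminescence. Final concentrations spanned up to 46 µM (MIPE, 11-point) or 0.59 nM-46 µM (NPC, 8-point) in primary screens, 11-point in follow-ups.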

Assay [10] can be described thus: qHTS of pediatric cancer cell lines to identify multiple opportunities for drug repurposing: Primary screen for NB1643 cells (AID 1347099). Note: nearly all actives have a fitted effect of over 50% in size. The method in brief:
as §2

A short description of assay [11]: qHTS of pediatric cancer cell lines to identify multiple opportunities for drug repurposing: Primary screen for LAN-5 cells (AID 1347100). The method in brief:
as §3

A short description of assay [12]: qHTS of pediatric cancer cell lines to identify multiple opportunities for drug repurposing: Primary screen for BT-12 cells (AID 1347101). Note: nearly all actives have a fitted effect of over 25% in size. The gist of the method:
as §4

The nature of assay [13]: qHTS of pediatric cancer cell lines to identify multiple opportunities for drug repurposing: Primary screen for Rh18 cells (AID 1347102). Note: nearly all actives have a fitted effect of over 65% in size. The gist of the method:
as §3

Assay [14] is described as follows: qHTS of pediatric cancer cell lines to identify multiple opportunities for drug repurposing: Primary screen for OHS-50 cells (AID 1347103). Note: nearly all actives have a fitted effect of over 40% in size. The gist of the method:
as §4

Assay [15] is described as follows: qHTS of pediatric cancer cell lines to identify multiple opportunities for drug repurposing: Primary screen for RD cells (AID 1347104). Note: nearly all actives have a fitted effect of over 55% in size. The gist of the method:
as §2

A short description of assay [16]: qHTS of pediatric cancer cell lines to identify multiple opportunities for drug repurposing: Primary screen for MG 63 (6-TG R) cells (AID 1347105). Note: nearly all actives have a fitted effect of over 50% in size. The gist of the method: as §2
A short description of assay [17]: qHTS of pediatric cancer cell lines to identify multiple opportunities for drug repurposing: Primary screen for Rh30 cells (AID 1347107). Note: series mostly up to about 46 µM; nearly all actives have a fitted effect of over 75% in size. The method in brief:
as §3

Assay [18] can be described thus: qHTS of pediatric cancer cell lines to identify multiple opportunities for drug repurposing: Primary screen for Saos-2 cells (AID 1347097). Note: nearly all actives have a fitted effect of over 40% in size. The method in brief:
as §2

Assay [19] in a line: qHTS of pediatric cancer cell lines to identify multiple opportunities for drug repurposing: Primary screen for control Hh wild type fibroblast cells (AID 1347106).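 Note: series mostly up to about 46 µM; a drop in luminescence marks cytotoxicity and a rise apparent proliferation; nearly all actives have a fitted effect of over 55% in size.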 The method in brief:
as §3

Assay [20] in a line: qHTS of pediatric cancer cell lines to identify multiple opportunities for drug repurposing: Primary screen for TC32 cells (AID 1347089). Note: nearly all actives have a fitted effect of over 60% in size. The gist of the method:
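Luminescent ATP read-out (CellTiter-Glo) of metabolically active TC32 cells after 48 h exposure. Concentration-response curves came from 11-point (MIPE, 0.78 nM–46 µM) or 8-point (NPC, 0.59 nM–46 µM) primary titrations; follow-up used 11 points.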

Inconclusive results are not listed. Unmarked numbers belong to inactive results. Calls of active or inactive are those of the source. Calls come from the whole dose curve; as a rule, active = well fitted curve in the direction sought with a large enough effect; inconclusive = small, poorly fitted or top-dose-only effect, or another doubt; inactive = no such curve, though single readings can be large; an effect the other way counts as inactive or inconclusive.

As to `C[C@H]1COc2c(C3(N)CC3)c(F)cc3c(=O)c(C(=O)O)cn1c23`, the call in assay [1], in assay [2], in assay [3], in [4], in assay [6] and in assay [7] was inactive. The result in assay [8], in assay [9], in assay [11], in assay [12], in assay [13] and in [14] was inactive. Besides, the compound was called inactive in assay [15], in assay [16] and in assay [17]. The Potency entry in [5] and in [10] was “inactive” in each case.

As to `COc1ccccc1Oc1c(NS(=O)(=O)c2ccc(C(C)(C)C)cc2)nc(-c2ncccn2)nc1OCCO`, the compound was called inactive in [1], in assay [3], in assay [4], in [6], in assay [8] and in assay [18]. Also, the outcome in assay [9], in [11], in [12], in [13], in assay [14] and in assay [15] was inactive. Further, the result in assay [16], in assay [19] and in [17] was inactive. Also, in assay [5], the Potency entry is “inactive”.

Turning to `CC1(C)[C@@H](OC(=O)CCC(=O)O)CC[C@]2(C)[C@H]3C(=O)C=C4[C@@H]5C[C@@](C)(C(=O)O)CC[C@]5(C)CC[C@@]4(C)[C@]3(C)CC[C@@H]12`, the compound was called inactive in assay [1], in assay [2], in assay [3], in assay [6], in [7] and in assay [8]. Also, the result in assay [18], in assay [9], in assay [11], in assay [12], in [13] and in assay [14] was inactive. Moreover, the compound was called inactive in assay [15] and in assay [17]. Also, the Potency result in assay [5] and in assay [10] was “inactive” each time.

As for `COc1ccccc1OCC(O)CO` (stereo not given), the outcome in assay [1], in [2], in [3], in assay [4], in assay [6] and in assay [7] was inactive. In addition, the result in [8], in assay [18], in assay [9], in assay [11], in assay [12] and in [13] was inactive. Besides, the compound was classed as inactive in assay [14], in [15], in assay [16], in assay [19] and in assay [17]. Moreover, the Potency entry in [5] and in [10] was “inactive” throughout.

In the case of `Cc1cc(C)nc(NS(=O)(=O)c2ccc(N)cc2)n1`, the result in assay [20], in assay [2], in assay [3], in assay [6], in assay [7] and in [8] was inactive. The call in assay [18], in assay [9], in [11], in assay [12], in [13] and in [15] was inactive. Also, the compound was called inactive in assay [16], in assay [19] and in assay [17]. The Potency result in [5] and in assay [10] was “inactive” each time.

As to `C=CCOc1ccccc1OCC(O)CNC(C)C` (stereo not given), the result in [1], in assay [2], in assay [3], in assay [4], in assay [6] and in assay [8] was inactive. Also, the call in [18], in [9], in assay [11], in assay [12], in [13] and in assay [14] was inactive. Further, the result in assay [15], in assay [16], in assay [19] and in assay [17] was inactive. Besides, the Potency entry in assay [5] and in [10] was “inactive” throughout.

Consider `CC(C)=CCC/C(C)=C/CO`, for which the compound was classed as inactive in assay [1], in [2], in assay [3], in assay [4], in [6] and in [7]. Further, the compound was called inactive in assay [8], in assay [9], in assay [11], in assay [12], in assay [13] and in assay [14]. The result in [15], in [16], in assay [19] and in assay [17] was inactive. Besides, the Potency result in [5] and in assay [10] was “inactive” each time.

On to `Cc1cc(O)cc(C)c1Cl`, for which the outcome in assay [1], in [2], in assay [3], in [4], in assay [6] and in assay [8] was inactive. Besides, the compound was classed as inactive in assay [18], in assay [9], in assay [11], in assay [12], in assay [13] and in [14]. In addition, the compound was called inactive in [15], in assay [16], in [19] and in assay [17]. In addition, the Potency result in assay [5] and in assay [10] was “inactive” in each case.

As for `Nc1ccc(S(=O)(=O)c2ccc(N)cc2)cc1`, the compound was classed as inactive in [1], in assay [2], in assay [3], in [4], in [7] and in assay [8]. Besides, the compound was classed as inactive in assay [18], in assay [9], in assay [11], in assay [12], in assay [13] and in assay [14]. Moreover, the call in [15], in assay [16], in assay [19] and in assay [17] was inactive. In addition, the Potency result in assay [5] and in assay [10] was “inactive” in each case.

Regarding `CCCCCCCC(=O)OCC(O)CO` (stereo not given), the call in [1], in [2], in assay [3], in assay [4], in [6] and in assay [7] was inactive. Moreover, the call in [18], in assay [9], in assay [11], in assay [12], in assay [13] and in assay [14] was inactive. Further, the call in assay [15], in assay [16], in [19] and in [17] was inactive. For the same compound, the Potency result in assay [5] and in assay [10] was “inactive” each time.

Consider `COc1ccc(Cc2cnc(N)nc2N)cc1OC`, for which the compound was called inactive in [1], in assay [2], in assay [3], in assay [4], in assay [6] and in [7]. The call in assay [18], in assay [9], in [11], in [12], in assay [13] and in [14] was inactive. Also, the call in [15], in assay [19] and in assay [17] was inactive. In addition, in [5], the Potency was 7.5 µM (active). For the same compound, in assay [10], the Potency entry was “inactive”.

For `NCc1ccc(S(N)(=O)=O)cc1`, the compound was classed as inactive in assay [1], in assay [2], in [3], in [4], in [6] and in assay [7]. Further, the compound was classed as inactive in assay [8], in assay [9], in assay [11], in assay [12], in assay [13] and in assay [14]. For the same compound, the compound was classed as inactive in assay [15], in [16], in assay [19] and in assay [17]. The Potency entry in assay [5] and in assay [10] was “inactive” in each case.
